Experimental data from PubChem BioAssay AID493168 (National Center for Advancing Translational Sciences (NCATS), 2011).
Records with an inconclusive call do not appear. A call without a number means that no potency is given here. The source made the active and inactive calls. Calls follow the shape of the dose curve; as a rule, active = well fitted inhibition curve with a large enough effect; inconclusive = small, poorly fitted or top-dose-only effect, or effect the other way; inactive = flat fitted curve, though single readings scatter.

Molecular target: Ubiquitin carboxyl-terminal hydrolase 2 (Homo sapiens) (UniProt O75604)
Sequence (O75604 whole entry, looked up): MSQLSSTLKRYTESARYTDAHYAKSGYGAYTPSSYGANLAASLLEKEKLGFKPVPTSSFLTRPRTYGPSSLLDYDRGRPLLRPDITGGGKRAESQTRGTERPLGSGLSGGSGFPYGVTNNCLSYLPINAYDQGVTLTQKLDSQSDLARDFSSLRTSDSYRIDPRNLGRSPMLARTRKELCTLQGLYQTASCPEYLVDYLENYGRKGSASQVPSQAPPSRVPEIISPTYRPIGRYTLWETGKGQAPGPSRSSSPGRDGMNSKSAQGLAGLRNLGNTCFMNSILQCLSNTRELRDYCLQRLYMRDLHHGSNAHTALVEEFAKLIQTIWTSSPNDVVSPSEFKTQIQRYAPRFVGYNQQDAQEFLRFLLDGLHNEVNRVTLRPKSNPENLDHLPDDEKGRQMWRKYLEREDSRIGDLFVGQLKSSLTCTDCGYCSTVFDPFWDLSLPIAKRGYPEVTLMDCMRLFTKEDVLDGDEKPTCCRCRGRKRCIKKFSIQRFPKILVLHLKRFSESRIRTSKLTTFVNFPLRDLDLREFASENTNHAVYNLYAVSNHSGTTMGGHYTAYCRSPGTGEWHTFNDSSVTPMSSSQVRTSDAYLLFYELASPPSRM
Assay: Confirmation Assay for Inhibitors of Ubiquitin-specific Protease USP2a Using CHOP2 as the Reporter; also: nearly all actives have a fitted effect of over 55% in size
Conditions: USP2 core, Ub-CHOP2 coupled reporter fluorescence; series mostly up to 38.3 µM
How it was run: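 Ub-CHOP2 cleavage coupled to reporter activation was read by fluorescence after 60 min at RT, with 25 nM final Ub-CHOP2 and substrate. Enzyme (10 nM final USP2 core) first sat 30 min with compound; data were normalized to NEM and fitted to concentration-response curves.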
Potency is read from the fitted curve at half-maximal effect.

| SMILES | Potency |
| --- | --- |
| O=C(O)C1CCN1C1CCCCC1 (centres undefined) | inactive |
| N#Cc1c(Nc2ccc(Cl)cc2)s[nH]c1=O | inactive |
| O=C(CSc1nc(N2CCCCC2)nc(N2CCCCC2)n1)N1CCN(c2ccccc2)CC1 | inactive |
| Cc1ccc(NC(=O)CCC(=O)OC(C)C(=O)c2ccccc2)cc1 (centres undefined) | inactive |
| Cn1nnnc1Sc1ncnc2scc(-c3ccc4c(c3)OCO4)c12 | inactive |
| CC1(C)CC(=O)C=C(NCc2cccs2)C1 | inactive |
| COc1ccc(-c2nc(Cn3c(SCc4ccc(F)cc4)nc4ccncc43)c(C)o2)cc1OC | inactive |
| CCCNC(=O)CS(=O)Cc1nc(-c2ccccc2C)oc1C (centres undefined) | inactive |
| Cc1ccc(S(=O)(=O)Nc2ccccc2C(=O)Nc2nc(-c3ccc(F)cc3)cs2)cc1 | 14.7 µM (active) |
| Cc1ccc2[nH]c(=O)c(COC(=O)c3ccccn3)cc2c1 | inactive |
| C#CCOCCOCCOCCNc1nc(N2CCN(C(=O)CCCCCCCCCCNC(=O)[C@H](CCCCN)n3cc(CCO)nn3)CC2)nc(N2CCN(C(=O)CCCCCCCCCCNC(=O)[C@H](CCCCN)n3cc(C[C@@H](C)CC)nn3)CC2)n1 | 8.26 µM (active) |
| CCCCCc1ccc(OCCOCCn2c[n+](C)c3ccccc32)c(CCCCC)c1 | inactive |
| CCOC(=O)N1CCN(S(=O)(=O)c2ccc(C)cc2)C1c1ccc(OC)cc1 (centres undefined) | inactive |
| CCCCNC(=O)Nc1ccccc1C(=O)NCc1ccco1 | inactive |
| Cc1nc2cc3ccccc3cc2c(=O)[nH]1 | inactive |
| Nc1c(C(=O)Nc2ccc(Cl)cc2)oc2ccccc12 | inactive |
| O=C(C[n+]1cccc(C(=O)N/N=C/c2ccc(Br)cc2)c1)c1ccccc1 | inactive |
| c1coc(CNc2nc(-c3cccs3)cs2)c1 | inactive |
| O=C(Nc1cccc(C(F)(F)F)c1)/C(=C\c1ccco1)NC(=O)c1cccs1 | inactive |
| COc1ccc(NC(=O)CN(Cc2ccccc2)S(C)(=O)=O)cc1 | inactive |
| Cc1c2c(=O)n(-c3nc4ccccc4s3)nc-2cc(O)n1Cc1ccccc1 | inactive |
| COC(=O)C1CCN(C(=O)COC(=O)CC(NC(N)=O)c2ccc(Cl)cc2)CC1 (centres undefined) | inactive |
| CCCNC(=O)NCc1ccc(N2CCCC2=O)cc1 | inactive |
| CC1(C)CC(=O)C2=C(C1)Oc1ncn(CCCO)c(=N)c1C2c1ccccc1 (centres undefined) | inactive |
